From PubChem BioAssay (NCI)
Compounds without any hit were thinned out: in the full panel of roughly 83,000, 20% have a hit.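 How to read the values: 0–100, growth inhibition (40 = 60% inhibited); 0, no net growth; -100 to 0, cell death (-40 = 40% of starting cells died; -100 = all dead).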 The source made the active and inactive calls. How the source made its calls: active means growth percent below 10; inactive means the rest.

The compounds below were run on UACC-62 melanoma (assay: NCI-60 one-dose screen, 48 h (100 = growth as untreated, 0 = no growth, -100 = all killed)). Details: 10 µM unless noted.

Question: Which growth does the source give for `N#C/C(=C\c1ccc(Br)cc1)n1nnc2cccc(F)c21` here?
Answer: The growth was 22.7% (inactive).

Question: Which growth does the source give for `COc1cc2oc(-c3cccc(C(=O)Nc4ccc(Cl)cc4)c3)cc(=O)c2c(OC)c1OC` here?
Answer: Its growth is -9.87% (active).

Question: How did the growth turn out when `CS(=O)(=O)c1ccc(-c2cc(-c3nnc(SCC(=O)Nc4ccc(C(=O)/C=C/c5ccc(Cl)cc5)cc4)n3-c3ccccc3)c3ccccc3n2)cc1` was run?
Answer: The growth was 80.2% (inactive).

Question: Which growth does the source give for `NC(=O)c1cccc(-n2ccc3cc(NC(=O)Nc4cc(C(F)(F)F)cc(C(F)(F)F)c4)ccc32)n1` here?
Answer: The growth was 52.9% (inactive).

Question: How did the growth turn out when `COc1ccc2c(Nc3ccc(NS(C)(=O)=O)cc3)c3ccccc3nc2c1` was run?
Answer: The growth was -65.4% (active).

Question: `CN(C)c1ccc(-c2c(C#N)c(N)n3nc(N)c(C#N)c3c2C#N)cc1` was tested. Which growth did it give?
Answer: Its growth is 113% (inactive).

Question: `CCCCCOc1ccc(/C=N/Nc2cc(C)nc3ccc(Br)cc23)cc1` was tested. Which growth did it give?
Answer: Its growth is 93.2% (inactive).

Question: How did the growth turn out when `COc1cccc(C(Cc2ccccc2)Nc2ccccc2)c1OC` (configuration not stated) was run?
Answer: Its growth is 88.7% (inactive).

Question: `Cc1ccc(Nc2cc(=S)nc(N)[nH]2)cc1C` was tested. Which growth did it give?
Answer: The growth was 89.2% (inactive).

Question: For `CC(C)(C)OC(=O)N1CCN(c2ccc(N)cc2)C(=O)C1`, which growth is on record?
Answer: Its growth is 98.1% (inactive).

Question: For `CC(=O)OCC(=O)C1(O)C(C)CC2C3C=C(C)C4=Cc5c(cnn5-c5ccccc5)CC4(C)C3C(O)CC21C` (configuration not stated), which growth is on record?
Answer: The growth was -26.6% (active).

Question: How did the growth turn out when `COc1ccc(-n2cc(-c3cc(OC)c(OC)c(OC)c3)n(C(C)=O)c2=O)cc1` was run?
Answer: Its growth is 84.1% (inactive).

Question: Which growth does the source give for `C=C(C)[C@@H]1CC[C@]2(C(=O)N3CCN(C)CC3)CC[C@]3(C)[C@H](CC[C@@H]4[C@@]5(C)CCC(=O)C(C)(C)[C@@H]5CC[C@]43C)[C@@H]12` here?
Answer: Its growth is 99.5% (inactive).

Question: Which growth does the source give for `COc1ccc(C(=O)c2cc(C)c(OC)c(C)c2)c(OC)c1N(C(=O)C(Cl)Cl)C(=O)C(Cl)Cl` here?
Answer: Its growth is 38.8% (inactive).

Question: `COc1ccc2c(c1)OC13Oc4cc(OC)ccc4C=C1CCCC3=C2` was tested. Which growth did it give?
Answer: The growth was 14.8% (inactive).

Question: Which growth does the source give for `CC(O)(CO)c1ccccc1` (configuration not stated) here?
Answer: The growth was 96% (inactive).

Question: `O=C(Nc1nc(-c2ccccc2Cl)cs1)c1cc(-c2ccccc2)nc2ccc(Cl)cc12` was tested. Which growth did it give?
Answer: Its growth is 41.8% (inactive).

Question: Which growth does the source give for `COC(=O)N[C@H]1CCc2cc(OC)c(OC)c(OC)c2-c2ccc(SC)c(=O)cc21` here?
Answer: The growth was 34.9% (inactive).

Question: `CCCCCCN(C)Cc1ccc(OCCOc2ccc(CN(C)CCCCCC)cc2)cc1` was tested. Which growth did it give?
Answer: Its growth is -11.5% (active).

Question: For `CCOC(=O)N1CCc2c(sc3nc4nc[nH]n4c(=O)c23)C1`, which growth is on record?
Answer: The growth was 98.8% (inactive).

Question: How did the growth turn out when `CC(=O)c1cccc(NS(=O)(=O)c2cccc(C(=O)Nc3ccc(Br)cc3)c2)c1` was run?
Answer: The growth was 38.9% [25 µM] (inactive).

Question: With `CC(C)Cc1ccc(C(C)C(=O)NCc2c[nH]c3ccc(Cl)cc23)cc1` (configuration not stated) as the compound, how does the growth read?
Answer: Its growth is 66.6% (inactive).

Question: For `CCCC1C(C(=O)OCC)=C(N)Oc2cc(O)ccc21` (configuration not stated), which growth is on record?
Answer: The growth was 94.8% (inactive).

Question: Which growth does the source give for `Cc1ccc(C(=O)Nc2ccccc2C(=O)N/N=C(\c2ccccc2)c2ccccn2)cc1` here?
Answer: Its growth is 5.33% (active).

What follows are compounds tested on LOX IMVI melanoma in the same assay as above. Details: 10 µM unless noted.

Question: With `N#C/C(=C\c1ccc(Br)cc1)n1nnc2cccc(F)c21` as the compound, how does the growth read?
Answer: Its growth is -56.3% (active).

Question: Which growth does the source give for `COc1cc2oc(-c3cccc(C(=O)Nc4ccc(Cl)cc4)c3)cc(=O)c2c(OC)c1OC` here?
Answer: Its growth is 2.16% (active).

Question: With `CS(=O)(=O)c1ccc(-c2cc(-c3nnc(SCC(=O)Nc4ccc(C(=O)/C=C/c5ccc(Cl)cc5)cc4)n3-c3ccccc3)c3ccccc3n2)cc1` as the compound, how does the growth read?
Answer: Its growth is 92.2% (inactive).

Question: How did the growth turn out when `COc1ccccc1OCC(=O)N1CCCCCC1` was run?
Answer: Its growth is 93.6% (inactive).

Question: With `NC(=O)c1cccc(-n2ccc3cc(NC(=O)Nc4cc(C(F)(F)F)cc(C(F)(F)F)c4)ccc32)n1` as the compound, how does the growth read?
Answer: The growth was 50.9% (inactive).

Question: `COc1cc2nc(-c3ccc(C(F)(F)F)cc3)cc(OCCCN3CCCCC3)c2cc1OC` was tested. Which growth did it give?
Answer: The growth was -28.5% (active).

Question: Which growth does the source give for `COc1ccc2c(Nc3ccc(NS(C)(=O)=O)cc3)c3ccccc3nc2c1` here?
Answer: Its growth is -5.18% (active).

Question: `C=CCn1c(SCC(=O)Nc2ccc(C(=O)/C=C/c3cc(OC)c(OC)c(OC)c3)cc2)nnc1-c1cc(-c2ccc(S(C)(=O)=O)cc2)nc2ccccc12` was tested. Which growth did it give?
Answer: The growth was 67% (inactive).

Question: `CN(C)c1ccc(-c2c(C#N)c(N)n3nc(N)c(C#N)c3c2C#N)cc1` was tested. Which growth did it give?
Answer: Its growth is 8.51% (active).

Question: How did the growth turn out when `CCCCCN1C=C/C(=C\C(=O)N(C)c2cccc3ccccc23)c2ccccc21` was run?
Answer: Its growth is 97.8% (inactive).

Question: With `CCCCCOc1ccc(/C=N/Nc2cc(C)nc3ccc(Br)cc23)cc1` as the compound, how does the growth read?
Answer: Its growth is -92.9% (active).

Question: Which growth does the source give for `COc1cccc(C(Cc2ccccc2)Nc2ccccc2)c1OC` (configuration not stated) here?
Answer: Its growth is 98.1% (inactive).

Question: How did the growth turn out when `Cc1ccc(Nc2cc(=S)nc(N)[nH]2)cc1C` was run?
Answer: Its growth is 105% (inactive).

Question: With `O=S(=O)(O)c1cc(O)c2c(N=Nc3ccc(Nc4ccccc4)c4c(S(=O)(=O)O)cccc34)cc(S(=O)(=O)O)cc2c1` as the compound, how does the growth read?
Answer: Its growth is 96.5% (inactive).

Question: Which growth does the source give for `COc1cc2c(cc1[N+](=O)[O-])-c1ccc([N+](=O)[O-])cc1/C2=N\O` here?
Answer: Its growth is 67.8% (inactive).

Question: `CS(=O)(=O)OCCN(CCOS(C)(=O)=O)c1ccc(/C=N/Nc2ccc([N+](=O)[O-])cc2[N+](=O)[O-])cc1` was tested. Which growth did it give?
Answer: Its growth is 63.5% (inactive).

Question: With `COc1cc2c(cc1[N+](=O)[O-])-c1ccc([N+](=O)[O-])cc1/C2=N/NC(N)=S` as the compound, how does the growth read?
Answer: The growth was 43.5% (inactive).

Question: For `CN(C)C(C(N)=O)c1ccc(Cl)cc1` (configuration not stated), which growth is on record?
Answer: The growth was 95.7% (inactive).

Question: Which growth does the source give for `CC(C)(C)OC(=O)N1CCN(c2ccc(N)cc2)C(=O)C1` here?
Answer: The growth was 99.1% (inactive).

Question: How did the growth turn out when `CC(=O)OCC(=O)C1(O)C(C)CC2C3C=C(C)C4=Cc5c(cnn5-c5ccccc5)CC4(C)C3C(O)CC21C` (configuration not stated) was run?
Answer: Its growth is 6.79% (active).

Question: For `Cc1ccc(C2C3CC4CCCCC4N3[C@@]3(C(=O)Nc4cc(Cl)ccc43)C2C(=O)c2nc3ccccc3[nH]2)cc1` (some centres not stated), which growth is on record?
Answer: The growth was 29.7% (inactive).

Question: How did the growth turn out when `COc1ccc(-n2cc(-c3cc(OC)c(OC)c(OC)c3)n(C(C)=O)c2=O)cc1` was run?
Answer: Its growth is 94% (inactive).

Question: `C=C(C)[C@@H]1CC[C@]2(C(=O)N3CCN(C)CC3)CC[C@]3(C)[C@H](CC[C@@H]4[C@@]5(C)CCC(=O)C(C)(C)[C@@H]5CC[C@]43C)[C@@H]12` was tested. Which growth did it give?
Answer: Its growth is 92.5% (inactive).

Question: Which growth does the source give for `NC(=S)N/N=C(/c1ccccc1)c1ccccc1N` here?
Answer: The growth was 96.1% (inactive).

Question: How did the growth turn out when `COc1ccc(C(=O)c2cc(C)c(OC)c(C)c2)c(OC)c1N(C(=O)C(Cl)Cl)C(=O)C(Cl)Cl` was run?
Answer: Its growth is 20.3% (inactive).

Question: Which growth does the source give for `c1ccc(-c2nn(-c3ccccc3)[n+](-c3ccccc3-c3ccccc3)n2)cc1` here?
Answer: The growth was 12.5% (inactive).

Question: How did the growth turn out when `COc1ccc2c(c1)OC13Oc4cc(OC)ccc4C=C1CCCC3=C2` was run?
Answer: The growth was -32.1% (active).

Question: For `CC(O)(CO)c1ccccc1` (configuration not stated), which growth is on record?
Answer: Its growth is 102% (inactive).

Question: With `O=C(Nc1nc(-c2ccccc2Cl)cs1)c1cc(-c2ccccc2)nc2ccc(Cl)cc12` as the compound, how does the growth read?
Answer: Its growth is 21.6% (inactive).

Question: How did the growth turn out when `COC(=O)N[C@H]1CCc2cc(OC)c(OC)c(OC)c2-c2ccc(SC)c(=O)cc21` was run?
Answer: Its growth is 15.7% (inactive).

Question: How did the growth turn out when `CCCCCCN(C)Cc1ccc(OCCOc2ccc(CN(C)CCCCCC)cc2)cc1` was run?
Answer: The growth was -95.3% (active).

Question: Which growth does the source give for `CCOC(=O)N1CCc2c(sc3nc4nc[nH]n4c(=O)c23)C1` here?
Answer: Its growth is 94.6% (inactive).

Question: `CCOC(=O)c1c(C)nc2c(c1N)C(=O)C(=O)N2Cc1ccc(C(F)(F)F)cc1` was tested. Which growth did it give?
Answer: The growth was 54.1% (inactive).

Question: With `CC(=O)c1cccc(NS(=O)(=O)c2cccc(C(=O)Nc3ccc(Br)cc3)c2)c1` as the compound, how does the growth read?
Answer: Its growth is 50.5% [25 µM] (inactive).

Question: How did the growth turn out when `COc1ccccc1C(C[N+](=O)[O-])c1c(-c2ccccc2)[nH]c2cc(C)ccc12` (configuration not stated) was run?
Answer: Its growth is 70.1% (inactive).

Question: How did the growth turn out when `CC(C)Cc1ccc(C(C)C(=O)NCc2c[nH]c3ccc(Cl)cc23)cc1` (configuration not stated) was run?
Answer: The growth was 96% (inactive).

Question: `CCCC1C(C(=O)OCC)=C(N)Oc2cc(O)ccc21` (configuration not stated) was tested. Which growth did it give?
Answer: Its growth is 90.4% (inactive).

Question: How did the growth turn out when `Cc1ccc(C(=O)Nc2ccccc2C(=O)N/N=C(\c2ccccc2)c2ccccn2)cc1` was run?
Answer: The growth was 5.79% (active).
